Results filed as inconclusive are left out. The source made the active and inactive calls. The call rests on the fitted dose curve; in most records, active means well fitted curve in the direction sought with a large enough effect; inconclusive means small, poorly fitted or top-dose-only effect, or another doubt; inactive means no such curve, though single readings can be large or run the other way.
biological target: Aldehyde dehydrogenase 1A1 (Homo sapiens) (UniProt P00352); experiment: qHTS for Inhibitors of the Aldehyde Dehydrogenase Family (ALDH1A1) Validation screens; conditions: fluorescence; Potency: ALDH1A1 inhibition validation qHTS; series mostly up to 39.8 µM; activity change, negative = inhibition: at the top concentration

CC(C)N(CCC(=O)c1ccc2ccccc2c1)Cc1ccccc1 was tested. Which Potency did it give?
Its Potency is 70.8 nM (active).

For CC(C)(C)c1ccc(S(=O)(=O)/C=C/C#N)cc1, which Potency is on record?
Its Potency is 89.1 nM (active).

How did the “activity change, negative = inhibition” value turn out when O=c1c(-c2ccc(O)cc2)coc2cc(O[C@@H]3O[C@H](CO)[C@H](O)[C@H](O)[C@H]3O)ccc12 was run?
Its value is -7.82% (inactive).

— PubChem BioAssay AID2061313 (National Center for Advancing Translational Sciences (NCATS), 2025)
